Measurements from ChEMBL document CHEMBL1961873, “Compounds: GSK PKIS; Assays: Nanosyn kinase panel” (2012).

What was measured:
[1] = molecular target: 5'-AMP-activated protein kinase catalytic subunit alpha-2 (Homo sapiens) (UniProt P54646); settings: at 1 µM
[2] = molecular target: T1, NUAK family SNF1-like kinase 1 (Homo sapiens) (UniProt O60285); settings: at 0.1 µM
T1 sequence (whole entry): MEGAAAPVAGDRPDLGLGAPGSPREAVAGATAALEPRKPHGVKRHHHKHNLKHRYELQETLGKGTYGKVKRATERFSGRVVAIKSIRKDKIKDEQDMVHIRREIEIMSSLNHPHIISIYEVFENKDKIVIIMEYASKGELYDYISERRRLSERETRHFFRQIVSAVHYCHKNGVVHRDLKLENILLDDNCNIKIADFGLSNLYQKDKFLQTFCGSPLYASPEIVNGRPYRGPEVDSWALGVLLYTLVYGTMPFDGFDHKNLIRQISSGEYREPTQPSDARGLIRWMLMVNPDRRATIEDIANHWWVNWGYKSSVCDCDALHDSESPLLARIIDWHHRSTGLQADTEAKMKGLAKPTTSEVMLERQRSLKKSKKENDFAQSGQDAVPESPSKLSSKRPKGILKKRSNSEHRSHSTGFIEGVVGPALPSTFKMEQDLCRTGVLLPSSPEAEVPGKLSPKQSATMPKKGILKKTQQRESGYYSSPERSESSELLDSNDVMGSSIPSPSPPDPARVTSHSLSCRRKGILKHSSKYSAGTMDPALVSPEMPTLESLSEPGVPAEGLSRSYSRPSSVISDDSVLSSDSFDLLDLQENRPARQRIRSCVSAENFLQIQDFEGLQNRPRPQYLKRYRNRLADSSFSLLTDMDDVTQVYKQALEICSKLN

[3] = molecular target: T1, NUAK family SNF1-like kinase 1 (Homo sapiens); settings: at 1 µM
[4] = molecular target: T2, Serine/threonine-protein kinase BRSK1 (Homo sapiens) (UniProt Q8TDC3); settings: at 0.1 µM
T2 sequence (whole entry): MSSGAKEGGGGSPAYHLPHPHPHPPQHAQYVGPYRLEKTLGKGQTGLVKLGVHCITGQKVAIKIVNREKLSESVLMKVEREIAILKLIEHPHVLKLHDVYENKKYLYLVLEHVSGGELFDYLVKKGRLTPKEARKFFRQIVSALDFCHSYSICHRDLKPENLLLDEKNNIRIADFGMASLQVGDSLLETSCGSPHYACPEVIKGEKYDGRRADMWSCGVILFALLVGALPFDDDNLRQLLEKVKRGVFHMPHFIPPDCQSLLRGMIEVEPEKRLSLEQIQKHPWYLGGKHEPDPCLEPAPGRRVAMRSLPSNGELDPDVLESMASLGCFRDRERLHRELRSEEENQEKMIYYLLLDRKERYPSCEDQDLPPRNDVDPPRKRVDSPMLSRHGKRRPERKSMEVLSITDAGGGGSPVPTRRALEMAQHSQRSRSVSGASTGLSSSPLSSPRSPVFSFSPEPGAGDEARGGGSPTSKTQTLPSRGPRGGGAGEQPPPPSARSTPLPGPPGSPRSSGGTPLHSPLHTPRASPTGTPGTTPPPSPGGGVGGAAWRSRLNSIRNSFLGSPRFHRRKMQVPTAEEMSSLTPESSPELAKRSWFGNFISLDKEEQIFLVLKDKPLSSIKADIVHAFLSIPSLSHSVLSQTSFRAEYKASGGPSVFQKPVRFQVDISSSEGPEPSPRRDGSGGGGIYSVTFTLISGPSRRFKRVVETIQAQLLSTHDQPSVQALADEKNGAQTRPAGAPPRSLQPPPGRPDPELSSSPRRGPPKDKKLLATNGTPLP

[5] = molecular target: T2, Serine/threonine-protein kinase BRSK1 (Homo sapiens); settings: at 1 µM
[6] = molecular target: T3, Serine/threonine-protein kinase BRSK2 (Homo sapiens) (UniProt Q8IWQ3); settings: at 0.1 µM
T3 sequence (whole entry): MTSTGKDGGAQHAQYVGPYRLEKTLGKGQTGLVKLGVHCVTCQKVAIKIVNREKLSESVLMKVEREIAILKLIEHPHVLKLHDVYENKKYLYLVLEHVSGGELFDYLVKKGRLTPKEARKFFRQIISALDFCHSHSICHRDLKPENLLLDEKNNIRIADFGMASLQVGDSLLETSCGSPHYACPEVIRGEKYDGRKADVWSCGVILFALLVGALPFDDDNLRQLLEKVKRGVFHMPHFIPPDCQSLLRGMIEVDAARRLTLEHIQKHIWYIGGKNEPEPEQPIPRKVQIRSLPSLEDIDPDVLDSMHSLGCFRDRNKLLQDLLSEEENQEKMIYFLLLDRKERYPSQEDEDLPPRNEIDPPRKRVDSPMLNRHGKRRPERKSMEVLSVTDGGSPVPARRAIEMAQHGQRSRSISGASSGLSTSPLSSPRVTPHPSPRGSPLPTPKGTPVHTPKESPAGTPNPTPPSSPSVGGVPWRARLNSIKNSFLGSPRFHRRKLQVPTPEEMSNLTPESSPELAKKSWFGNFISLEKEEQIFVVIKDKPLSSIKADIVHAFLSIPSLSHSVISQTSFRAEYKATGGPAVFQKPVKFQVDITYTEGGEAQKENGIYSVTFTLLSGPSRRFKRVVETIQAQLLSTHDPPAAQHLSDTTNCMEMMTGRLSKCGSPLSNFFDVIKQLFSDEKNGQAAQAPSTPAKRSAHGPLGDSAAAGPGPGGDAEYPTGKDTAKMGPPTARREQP

[7] = molecular target: T3, Serine/threonine-protein kinase BRSK2 (Homo sapiens); settings: at 1 µM
[8] = molecular target: Calcium/calmodulin-dependent protein kinase type 1D (Homo sapiens) (UniProt Q8IU85); settings: at 0.1 µM
[9] = molecular target: Calcium/calmodulin-dependent protein kinase type 1D (Homo sapiens) (UniProt Q8IU85); settings: at 1 µM
[10] = molecular target: Calcium/calmodulin-dependent protein kinase type II subunit alpha (Homo sapiens) (UniProt Q9UQM7); settings: at 0.1 µM
[11] = molecular target: Calcium/calmodulin-dependent protein kinase type II subunit alpha (Homo sapiens) (UniProt Q9UQM7); settings: at 1 µM
[12] = molecular target: Calcium/calmodulin-dependent protein kinase type II subunit delta (Homo sapiens) (UniProt Q13557); settings: at 0.1 µM
[13] = molecular target: Calcium/calmodulin-dependent protein kinase type II subunit delta (Homo sapiens) (UniProt Q13557); settings: at 1 µM
[14] = molecular target: T4, Calcium/calmodulin-dependent protein kinase type IV (Homo sapiens) (UniProt Q16566); settings: at 0.1 µM
T4 sequence (whole entry): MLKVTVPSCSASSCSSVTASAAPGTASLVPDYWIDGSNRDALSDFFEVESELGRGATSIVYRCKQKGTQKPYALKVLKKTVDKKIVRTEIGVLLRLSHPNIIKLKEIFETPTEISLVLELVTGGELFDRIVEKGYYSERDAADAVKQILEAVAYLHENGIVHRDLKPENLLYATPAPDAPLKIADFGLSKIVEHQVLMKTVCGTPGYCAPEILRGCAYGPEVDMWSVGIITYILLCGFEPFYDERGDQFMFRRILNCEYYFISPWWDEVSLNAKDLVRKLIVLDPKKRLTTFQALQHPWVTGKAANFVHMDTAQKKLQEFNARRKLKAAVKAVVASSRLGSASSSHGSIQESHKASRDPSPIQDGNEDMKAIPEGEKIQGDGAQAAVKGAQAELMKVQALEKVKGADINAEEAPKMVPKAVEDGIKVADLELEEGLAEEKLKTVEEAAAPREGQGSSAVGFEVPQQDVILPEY

[15] = molecular target: T4, Calcium/calmodulin-dependent protein kinase type IV (Homo sapiens); settings: at 1 µM
[16] = molecular target: T5, Serine/threonine-protein kinase Chk1 (Homo sapiens) (UniProt O14757); settings: at 0.1 µM
T5 sequence (whole entry): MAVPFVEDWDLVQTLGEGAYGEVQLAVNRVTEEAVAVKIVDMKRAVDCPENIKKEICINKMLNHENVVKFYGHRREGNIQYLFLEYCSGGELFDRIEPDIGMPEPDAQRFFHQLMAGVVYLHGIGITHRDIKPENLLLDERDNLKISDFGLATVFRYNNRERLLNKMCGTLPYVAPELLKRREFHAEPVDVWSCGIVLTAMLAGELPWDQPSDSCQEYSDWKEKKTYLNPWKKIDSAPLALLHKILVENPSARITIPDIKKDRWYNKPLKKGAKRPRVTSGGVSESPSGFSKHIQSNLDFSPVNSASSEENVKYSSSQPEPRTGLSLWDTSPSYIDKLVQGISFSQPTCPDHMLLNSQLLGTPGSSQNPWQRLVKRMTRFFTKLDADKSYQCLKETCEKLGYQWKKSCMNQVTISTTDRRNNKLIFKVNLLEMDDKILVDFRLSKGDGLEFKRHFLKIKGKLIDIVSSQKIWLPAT

[17] = molecular target: T5, Serine/threonine-protein kinase Chk1 (Homo sapiens); settings: at 1 µM
[18] = molecular target: Serine/threonine-protein kinase Chk2 (Homo sapiens) (UniProt O96017); settings: at 0.1 µM
[19] = molecular target: Serine/threonine-protein kinase Chk2 (Homo sapiens) (UniProt O96017); settings: at 1 µM
[20] = molecular target: Death-associated protein kinase 1 (Homo sapiens) (UniProt P53355); settings: at 0.1 µM;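 further: reported figure is the mean inhibition of DAPK1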
Chain of Death-associated protein kinase 1 (Homo sapiens) (P53355 whole entry, looked up): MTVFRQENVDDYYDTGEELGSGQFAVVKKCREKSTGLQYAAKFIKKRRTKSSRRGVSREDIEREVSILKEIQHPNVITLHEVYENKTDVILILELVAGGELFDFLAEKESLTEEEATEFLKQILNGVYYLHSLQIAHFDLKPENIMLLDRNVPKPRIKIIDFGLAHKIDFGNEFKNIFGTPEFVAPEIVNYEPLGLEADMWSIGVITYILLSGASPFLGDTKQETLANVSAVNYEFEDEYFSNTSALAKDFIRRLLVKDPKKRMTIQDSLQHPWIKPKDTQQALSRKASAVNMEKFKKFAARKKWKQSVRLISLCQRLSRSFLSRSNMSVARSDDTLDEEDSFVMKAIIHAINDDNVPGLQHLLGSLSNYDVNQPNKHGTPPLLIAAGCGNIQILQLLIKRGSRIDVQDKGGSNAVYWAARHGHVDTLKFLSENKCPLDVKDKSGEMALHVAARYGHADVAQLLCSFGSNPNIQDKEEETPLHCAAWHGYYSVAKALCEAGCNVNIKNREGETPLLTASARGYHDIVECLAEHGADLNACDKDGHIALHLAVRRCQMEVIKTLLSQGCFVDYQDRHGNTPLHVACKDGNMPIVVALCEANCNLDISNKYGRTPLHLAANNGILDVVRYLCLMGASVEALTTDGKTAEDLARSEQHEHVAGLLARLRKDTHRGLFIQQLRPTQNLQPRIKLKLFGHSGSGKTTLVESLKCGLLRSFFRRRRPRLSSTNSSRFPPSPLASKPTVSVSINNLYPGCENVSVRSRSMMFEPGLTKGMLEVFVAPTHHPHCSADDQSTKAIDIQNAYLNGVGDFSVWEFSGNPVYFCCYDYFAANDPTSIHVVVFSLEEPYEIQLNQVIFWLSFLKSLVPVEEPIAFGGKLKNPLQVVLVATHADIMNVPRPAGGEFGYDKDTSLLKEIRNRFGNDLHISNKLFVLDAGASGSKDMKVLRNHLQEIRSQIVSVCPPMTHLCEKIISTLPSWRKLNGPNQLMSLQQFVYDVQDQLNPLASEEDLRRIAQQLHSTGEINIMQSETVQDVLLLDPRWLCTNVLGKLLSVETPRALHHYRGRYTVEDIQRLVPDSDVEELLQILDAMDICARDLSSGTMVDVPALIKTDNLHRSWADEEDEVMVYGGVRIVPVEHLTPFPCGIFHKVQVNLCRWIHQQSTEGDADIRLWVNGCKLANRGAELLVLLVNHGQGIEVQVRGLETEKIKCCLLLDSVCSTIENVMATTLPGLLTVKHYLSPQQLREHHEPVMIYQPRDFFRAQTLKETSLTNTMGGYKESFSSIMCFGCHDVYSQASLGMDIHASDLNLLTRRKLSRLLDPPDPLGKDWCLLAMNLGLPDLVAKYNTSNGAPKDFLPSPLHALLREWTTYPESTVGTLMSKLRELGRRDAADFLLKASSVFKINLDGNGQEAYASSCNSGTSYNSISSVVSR

Chain of 5'-AMP-activated protein kinase catalytic subunit alpha-2 (Homo sapiens) (P54646 whole entry, looked up): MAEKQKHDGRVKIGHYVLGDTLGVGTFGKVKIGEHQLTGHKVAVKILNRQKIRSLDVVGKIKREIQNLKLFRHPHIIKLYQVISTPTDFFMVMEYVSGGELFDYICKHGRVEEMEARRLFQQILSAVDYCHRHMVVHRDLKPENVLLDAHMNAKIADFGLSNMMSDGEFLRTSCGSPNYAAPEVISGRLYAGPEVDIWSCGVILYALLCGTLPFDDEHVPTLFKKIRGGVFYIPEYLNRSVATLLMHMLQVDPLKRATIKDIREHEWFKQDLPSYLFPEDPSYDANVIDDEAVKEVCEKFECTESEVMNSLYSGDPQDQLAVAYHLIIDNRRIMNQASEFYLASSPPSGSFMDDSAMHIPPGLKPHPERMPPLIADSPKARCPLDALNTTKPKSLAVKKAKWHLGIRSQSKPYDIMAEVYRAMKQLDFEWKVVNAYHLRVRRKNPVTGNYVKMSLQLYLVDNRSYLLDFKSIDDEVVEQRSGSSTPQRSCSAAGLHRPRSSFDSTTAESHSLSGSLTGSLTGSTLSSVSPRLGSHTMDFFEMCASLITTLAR
Chain of Calcium/calmodulin-dependent protein kinase type II subunit delta (Homo sapiens) (Q13557 whole entry): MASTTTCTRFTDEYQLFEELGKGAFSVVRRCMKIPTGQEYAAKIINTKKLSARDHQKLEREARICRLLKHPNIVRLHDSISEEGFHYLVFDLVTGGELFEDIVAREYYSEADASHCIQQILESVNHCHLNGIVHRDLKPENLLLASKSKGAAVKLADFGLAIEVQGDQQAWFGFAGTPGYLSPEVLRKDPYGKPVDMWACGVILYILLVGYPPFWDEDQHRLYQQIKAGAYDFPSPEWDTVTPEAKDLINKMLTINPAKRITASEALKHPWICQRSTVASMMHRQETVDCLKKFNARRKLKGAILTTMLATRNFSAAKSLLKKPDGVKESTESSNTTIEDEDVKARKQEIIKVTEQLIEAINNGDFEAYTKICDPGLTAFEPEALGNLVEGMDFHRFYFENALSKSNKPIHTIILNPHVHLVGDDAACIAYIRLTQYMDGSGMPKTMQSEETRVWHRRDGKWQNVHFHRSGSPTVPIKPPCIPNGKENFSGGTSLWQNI
Chain of Serine/threonine-protein kinase Chk2 (Homo sapiens) (O96017 whole entry): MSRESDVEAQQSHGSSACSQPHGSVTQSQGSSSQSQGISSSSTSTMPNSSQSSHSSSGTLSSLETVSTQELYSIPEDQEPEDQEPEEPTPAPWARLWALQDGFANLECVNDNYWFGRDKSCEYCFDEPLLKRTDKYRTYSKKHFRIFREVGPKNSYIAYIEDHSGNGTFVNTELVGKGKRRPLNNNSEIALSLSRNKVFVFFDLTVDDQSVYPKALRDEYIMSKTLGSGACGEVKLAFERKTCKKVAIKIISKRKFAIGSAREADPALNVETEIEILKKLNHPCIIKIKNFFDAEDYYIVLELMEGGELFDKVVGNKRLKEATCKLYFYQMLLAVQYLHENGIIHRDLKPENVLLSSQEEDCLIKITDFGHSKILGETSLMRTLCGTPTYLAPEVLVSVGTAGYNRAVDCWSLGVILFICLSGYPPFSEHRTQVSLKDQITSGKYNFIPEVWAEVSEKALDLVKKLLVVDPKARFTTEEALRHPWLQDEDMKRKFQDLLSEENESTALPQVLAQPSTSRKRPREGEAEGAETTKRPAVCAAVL
Chain of Calcium/calmodulin-dependent protein kinase type 1D (Homo sapiens) (Q8IU85 whole entry, looked up): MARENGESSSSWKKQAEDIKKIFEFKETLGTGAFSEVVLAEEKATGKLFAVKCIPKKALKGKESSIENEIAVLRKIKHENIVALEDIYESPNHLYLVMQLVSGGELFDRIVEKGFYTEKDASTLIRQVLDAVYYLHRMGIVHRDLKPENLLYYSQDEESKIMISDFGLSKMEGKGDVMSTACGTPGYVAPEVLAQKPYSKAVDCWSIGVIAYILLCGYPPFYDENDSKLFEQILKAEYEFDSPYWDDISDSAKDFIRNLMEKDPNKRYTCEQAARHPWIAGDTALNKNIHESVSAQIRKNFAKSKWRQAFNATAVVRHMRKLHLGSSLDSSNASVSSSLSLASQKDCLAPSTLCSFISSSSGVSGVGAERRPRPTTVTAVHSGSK
Chain of Calcium/calmodulin-dependent protein kinase type II subunit alpha (Homo sapiens) (Q9UQM7 whole entry): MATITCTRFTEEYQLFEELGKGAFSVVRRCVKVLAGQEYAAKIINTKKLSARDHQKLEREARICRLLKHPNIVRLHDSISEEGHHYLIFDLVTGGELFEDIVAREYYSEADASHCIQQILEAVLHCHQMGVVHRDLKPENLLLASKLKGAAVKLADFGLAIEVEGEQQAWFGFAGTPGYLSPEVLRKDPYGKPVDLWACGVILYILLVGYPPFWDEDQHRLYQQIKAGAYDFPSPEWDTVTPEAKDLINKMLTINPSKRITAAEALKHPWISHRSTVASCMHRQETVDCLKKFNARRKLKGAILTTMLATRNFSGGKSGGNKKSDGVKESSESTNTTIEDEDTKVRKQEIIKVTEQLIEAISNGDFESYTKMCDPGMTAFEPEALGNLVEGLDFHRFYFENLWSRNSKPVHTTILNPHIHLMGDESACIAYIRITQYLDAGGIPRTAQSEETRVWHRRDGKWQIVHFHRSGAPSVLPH

Row | SMILES | inhibition [1] [%] | inhibition [2] [%] | inhibition [3] [%] | inhibition [4] [%] | inhibition [5] [%] | inhibition [6] [%] | inhibition [7] [%] | inhibition [8] [%] | inhibition [9] [%] | inhibition [10] [%] | inhibition [11] [%] | inhibition [12] [%] | inhibition [13] [%] | inhibition [14] [%] | inhibition [15] [%] | inhibition [16] [%] | inhibition [17] [%] | inhibition [18] [%] | inhibition [19] [%] | inhibition [20] [%]
1 | CCn1c(-c2nonc2N)nc2c(C#CCN)ncc(OCCCN)c21 | 2.16 | 6.71 | 10.4 | 4.54 | 10.3 | 7.19 | 12.2 | -0.21 | -0.05 | -2.48 | -1.33 | -4.81 | -4.58 | -6 | -5.56 | -3.81 | 0.26 | -1.17 | 0.23 | -2.99
2 | COc1cccc(COc2cc(-n3cnc4ccccc43)sc2C(N)=O)c1 | 1.39 | -2.73 | 8.04 | -0.43 | 5.63 | 0.26 | 4.17 | 0.91 | 0.38 | 0.37 | -0.42 | 0.07 | -0.84 | 2.92 | -0.29 | 2.18 | -2.21 | -0.72 | -0.59 | 1.92
3 | NC(=O)c1sc(-n2cnc3cc(C(F)(F)F)ccc32)cc1OCc1ccccc1Br | 4.05 | -0.04 | 2.91 | 1.16 | 3.25 | 2.43 | 8.5 | 0.11 | 1.53 | 2.4 | -0.17 | 2.18 | 1.35 | 2.89 | 1.08 | -0.06 | 0.96 | 1.22 | 0.32 | 1.27
4 | CCn1c(-c2nonc2N)nc2c(C#CC(C)(C)O)ncc(OCC3CCNCC3)c21 | 16.1 | 6.78 | 37.2 | 0.32 | 6.72 | 2.53 | 10.8 | -0.03 | 0.97 | 3.5 | 2.25 | 2.49 | 4.75 | -2.07 | -2.31 | -0.5 | 5.91 | 2.91 | 6.65 | 1.8
5 | Nc1nonc1-c1nc2cnccc2n1C1CCCCC1 | 3.46 | 0.83 | 6.7 | -0.55 | 4.25 | 0.61 | 6.14 | 0.69 | 1.22 | -2.67 | 0.68 | -1.42 | 4.05 | 1.07 | 1.19 | -0.67 | 1.88 | -2 | -1.47 | -1.34
6 | COc1cccc(-n2ncc3c(N/N=C/c4ccncc4)ncnc32)c1 | 7.87 | 16.1 | 54.6 | 11.2 | 52.5 | 18.6 | 60.1 | 0.07 | 2.43 | 4.53 | 6.87 | 4.21 | 12.8 | -0.17 | -1.96 | 3.28 | 5.7 | 2.56 | 4.89 | 4.45
7 | COc1cc2c(cc1Nc1nc(Nc3ccsc3C(N)=O)c3cc[nH]c3n1)N(C(=O)CN(C)C)CCC2 | 2.09 | 1.84 | 1.85 | 0.07 | 1.57 | 0.73 | -0.28 | – | – | -4.48 | -4.91 | 3.02 | 13 | 2.85 | 12.1 | -2.04 | – | 2.31 | 11.8 | 2.17
